Laboratory results from PubChem BioAssay AID1347420 (Sanford-Burnham Center for Chemical Genomics, 2020).
In all, about 1,300 compounds went through this assay and about 980 (75%) were called active. About 4% were inconclusive and are not listed. The list shows a part of the results. Values without a mark were called inactive.

molecular target: Sulfhydryl oxidase 1 (Homo sapiens) (UniProt O00391); assay: QSOX1 enzyme inhibitors, primary screen, biochemical, HyperBlu H2O2 luminescence, HTS (AID 1347420); conditions: recombinant QSOX1, HyperBlu H2O2 luminescence; at 12.5 µM; hits give high values; active = any value above zero; note: values above 100% were filed as inconclusive
Sequence (O00391 whole entry, looked up): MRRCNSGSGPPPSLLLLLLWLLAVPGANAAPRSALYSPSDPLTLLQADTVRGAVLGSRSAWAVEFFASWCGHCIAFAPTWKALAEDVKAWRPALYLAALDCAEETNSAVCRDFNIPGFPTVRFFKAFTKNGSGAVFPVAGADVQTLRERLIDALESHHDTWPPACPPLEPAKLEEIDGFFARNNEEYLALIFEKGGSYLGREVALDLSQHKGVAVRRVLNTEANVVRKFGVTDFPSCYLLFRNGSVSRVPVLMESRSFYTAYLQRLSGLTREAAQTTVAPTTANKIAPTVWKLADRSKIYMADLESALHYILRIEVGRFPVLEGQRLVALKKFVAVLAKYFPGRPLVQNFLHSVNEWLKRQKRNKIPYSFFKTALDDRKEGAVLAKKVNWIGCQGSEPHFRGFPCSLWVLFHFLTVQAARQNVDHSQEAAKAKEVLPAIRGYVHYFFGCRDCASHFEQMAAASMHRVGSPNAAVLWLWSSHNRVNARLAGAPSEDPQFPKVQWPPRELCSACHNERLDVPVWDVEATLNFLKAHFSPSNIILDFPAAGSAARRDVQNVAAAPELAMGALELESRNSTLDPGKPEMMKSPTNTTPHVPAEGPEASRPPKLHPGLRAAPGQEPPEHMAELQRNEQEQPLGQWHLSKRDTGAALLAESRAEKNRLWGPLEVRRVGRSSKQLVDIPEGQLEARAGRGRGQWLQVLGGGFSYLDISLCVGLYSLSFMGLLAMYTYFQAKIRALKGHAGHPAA

Structure (SMILES) | inhibition
CC[C@@H](C)[C@H]1O[C@]2(CC[C@@H]1C)C[C@@H]1C[C@@H](C/C=C(\C)[C@@H](O[C@H]3C[C@H](OC)[C@@H](O[C@H]4C[C@H](OC)[C@@H](O)[C@H](C)O4)[C@H](C)O3)[C@@H](C)/C=C/C=C3\CO[C@@H]4[C@H](O)C(C)=C[C@@H](C(=O)O1)[C@]34O)O2 | 10.8% (active)
Nc1ncnc2c1c(I)cn2[C@@H]1C[C@H](N)[C@@H](O)[C@H]1O | 22.5% (active)
CCN(CC)CCOC(=O)c1cc(Cl)c(N)cc1OC | 7.6% (active)
NCCCCNCCCN | -8.3%
O=C1NC(c2cccc([N+](=O)[O-])c2)=CCN1c1ccccc1O | 24.8% (active)
CCCn1c(=O)[nH]c(=O)c2[nH]cnc21 | 3.6% (active)
NC(N)=NC(N)=Nc1cccc(Cl)c1 | 25.1% (active)
CSc1nc(N)c2ncn([C@@H]3O[C+](COP(=O)([O-])OP(=O)(O)O)[C@H](O)C3O)c2n1 (some centres undefined) | 26.4% (active)
CC1(C)C(=O)N(CCN2CCC(C(=O)c3ccc(F)cc3)CC2)c2ccccc21 | 7.2% (active)
CNCCCC12CCC(c3ccccc31)c1ccccc12 | 1.9% (active)
CCOC(=O)C12CC1/C(=N/O)c1ccccc1O2 (centres undefined) | 11.7% (active)
CCn1nc(C(=O)O)c(=O)c2cc3c(cc21)OCO3 | 0%
Cc1cc(NC(=O)Nc2ccc3c(ccn3C)c2)sn1 | 13.4% (active)
CC(C)C(=O)c1c(C(C)C)nn2ccccc12 | 12.7% (active)
O=C1CCc2cc(OCCCCc3nnnn3C3CCCCC3)ccc2N1 | 11.5% (active)
NC1CONC1=O (centres undefined) | 2.4% (active)
CC(N)C(=O)OC(C)(C)Cc1ccc(Cl)cc1 (centres undefined) | 5.6% (active)
CCc1cccc2c3c([nH]c12)C(CC)(CC(=O)O)OCC3 (centres undefined) | -6%
N[C@@H](COP(=O)(O)O)C(=O)O | 1.7% (active)
C=C[C@H]1CN2CC[C@@H]1C[C@H]2[C@@H](O)c1ccnc2ccc(OC)cc12 | -2.4%
NCCCS(=O)(=O)O | 14.2% (active)
CCCn1cnc2c1c(=O)n(CCCCC(C)=O)c(=O)n2C | 5.2% (active)

Structure (SMILES) | inhibition
Cn1cc(C2=C(c3ccc(Cl)cc3Cl)C(=O)NC2=O)c2ccccc21 | 25.7% (active)
O=C(O)CP(=O)(O)O | 10% (active)
CCN(CC)CC(=O)Nc1c(C)cccc1C | 6.5% (active)
CC(C)N(CCC(=O)c1ccc2ccccc2c1)Cc1ccccc1 | 5.9% (active)
CC#C[C@]1(O)CC[C@H]2[C@@H]3CCC4=CC(=O)CCC4=C3[C@@H](c3ccc(N(C)C)cc3)C[C@@]21C | 89.8% (active)
Fc1ccc(C(OCCCc2cnc[nH]2)c2ccc(F)cc2)cc1 | 10.8% (active)
CN(C)CCC(c1ccc(Br)cc1)c1ccccn1 (centres undefined) | -10.9%
CSC(=N)N | 14.1% (active)
CC(C)C[C@H](NC(=O)[C@@H](O)[C@H](N)Cc1ccccc1)C(=O)O | 0.9% (active)
CC(C(=O)O)c1cccc(C(=O)c2ccccc2)c1 (centres undefined) | 8.2% (active)
CCCNCC(O)COc1ccccc1C(=O)CCc1ccccc1 (centres undefined) | 9.1% (active)
O=c1[nH]c2cc(Cl)ccc2c(O)c1-c1ccc(Oc2ccccc2)cc1 | 8.7% (active)
Nc1ccc(CCNc2ncnc3c2ncn3C2OC(CO)C(O)C2O)cc1 (centres undefined) | 36.3% (active)
NC(=O)c1ccc2[nH]ccc2c1 | -15.5%
CC(C)C[C@H](NC(=O)[C@H](O)[C@H](N)Cc1ccccc1)C(=O)O | -3.8%
O=C1/C(=C/c2ccsc2)CC/C1=C\c1cccs1 | 17.5% (active)
CCCCCC[C@@H]([C@@H](C)O)n1cnc2c(N)ncnc21 | 7.4% (active)
CCCCCCCC/C=C\CCCCCCCC(=O)NCCO | 0.4% (active)
Fc1ccc([C@@H]2CCNC[C@H]2COc2ccc3c(c2)OCO3)cc1 | 15.8% (active)
Cc1nn(-c2ccccc2)c(C)c1C=NN1CCN(Cc2ccccc2)CC1 | -0.7%
NC(N)=N/N=C/c1c(Cl)cccc1Cl | -6.1%
c1ccc(CN2CCC3(CCCc4ccccc43)CC2)cc1 | -10.4%

Structure (SMILES) | inhibition
O=c1[nH]c2cc(C(F)(F)F)ccc2n1-c1cc(C(F)(F)F)ccc1O | 11.5% (active)
CCCCC1C(=O)N(c2ccccc2)N(c2ccccc2)C1=O | 11.8% (active)
O=[N+]([O-])c1ccc2c(c1)S(=O)(=O)C=C2 | 39.1% (active)
NC/C=C\C(=O)O | 7.5% (active)
OC(CCN1CCCCC1)(c1ccccc1)C1CCCCC1 (centres undefined) | -1.3%
Cc1nc2c(OCc3ccccc3)cccn2c1CC#N | 11.8% (active)
CN1CCN(c2nc3cc(C(F)(F)F)ccc3n3cccc23)CC1 | 12.2% (active)
Clc1ccc(Cn2c(CN3CCCC3)nc3ccccc32)cc1 | -2.3%
N[C@@H](Cc1ccc(F)cc1)C(=O)O | -2.9%
O=C1Cc2cc(CCN3CCN(c4nsc5ccccc45)CC3)c(Cl)cc2N1 | -10.1%
CN(C)c1nc(N)c(C(=O)N=C(N)N)nc1Cl | 10.2% (active)
COc1ccc(CCN(C)CCCC(C#N)(c2cc(OC)c(OC)c(OC)c2)C(C)C)cc1OC (centres undefined) | 17% (active)
O=C(O)CCC/C=C\C[C@@H]1[C@@H](/C=C/[C@H](O)C2Cc3ccccc3C2)[C@@H](F)C[C@@H]1O | -13.7%
CC(N)(Cc1ccc(O)cc1)C(=O)O (centres undefined) | 50.5% (active)
CCc1cccc(N(C)C(N)=Nc2cccc3ccccc23)c1 | -10.9%
CC(=O)N[C@@H](Cc1c[nH]c2ccccc12)C(=O)OCc1cc(C(F)(F)F)cc(C(F)(F)F)c1 | 4.9% (active)
C#CCN1C(C)=C(C(=O)OC)C(c2cccc([N+](=O)[O-])c2)C(C(=O)OCC)=C1C (centres undefined) | 7.8% (active)
COc1cccc(-c2cc(=O)c3ccccc3o2)c1N | 7.6% (active)
O=C(O)C1=CCNCC1 | 0.2% (active)
CCCCC#Cc1nc(NC)c2ncn([C@@H]3O[C@H](CO)C(O)[C@@H]3O)c2n1 (some centres undefined) | 20.2% (active)
CC(=O)[C@H]1CC[C+]2C3CC=C4C[C@@H](OS(=O)(=O)[O-])CC[C@]4(C)C3CC[C@@]21C (some centres undefined) | -11.2%
O=C(c1ccc(Cl)cc1)N1CCN(c2ccc([N+](=O)[O-])c3ncccc23)CC1 | 24.1% (active)

Structure (SMILES) | inhibition
CNCCC(Oc1ccccc1C)c1ccccc1 (centres undefined) | 0.9% (active)
Cc1cn[nH]c1 | -6.5%
O=C1NC(=O)/C(=C/c2ccc(-c3ccc(F)cc3O)o2)S1 | 0%
OCC1O[C@H]([S-])[C@@H](O)C(O)[C@@H]1O.[Au+] (some centres undefined) | 29.5% (active)
Clc1ccc2nsnc2c1NC1=NCCN1 | -10.4%
NC12CC3CC(CC(C3)C1)C2 | 33.3% (active)
CC(=O)CCCCn1c(=O)c2c(ncn2C)n(C)c1=O | 13.8% (active)
CC(C)(C(=O)O)c1ccc(C(O)CCCN2CCC(C(O)(c3ccccc3)c3ccccc3)CC2)cc1 (centres undefined) | -4.1%
O=C(O)/C(=C/c1c(C(=O)O)[nH]c2cc(Cl)cc(Cl)c12)c1ccccc1 | 12.3% (active)
CC(C)(C)NCC(O)COc1cccc2[nH]c(=O)[nH]c12 (centres undefined) | 14% (active)
COC(=O)C1=C(C)NC(C)=C(C(=O)OCCN(C)Cc2ccccc2)C1c1cccc([N+](=O)[O-])c1 (centres undefined) | 6.8% (active)
O=c1[nH]c(=O)n([C@H]2C[C@H](O)[C@@H](CO)O2)cc1Br | 6.3% (active)
COc1cc2c(cc1OC)C1CC(=O)C(CC(C)C)CN1CC2 (centres undefined) | 6.3% (active)
C[C@]12CCC(=O)C=C1CC[C@@H]1[C@@H]2CC[C@@]2(C)[C@H]1CC[C@]2(O)C(=O)CO | -11%
COc1ccc(Cc2nccc3cc(OC)c(OC)cc23)cc1OC | -10.3%
COc1ccc(NC(=O)/C=C/c2ccc(Cl)cc2)cc1 | 18% (active)
N[C@H](C(=O)O)[C@H](O)C(=O)O | -0.9%
CC(C)(C)NCC(O)COc1nsnc1N1CCOCC1 (centres undefined) | 3.8% (active)
C=Cc1c(C)c2cc3[nH]c(cc4nc(cc5nc(cc1[nH]2)C(C)=C5CCC(=O)O)C(CCC(=O)O)=C4C)c(C)c3C=C | 29.8% (active)
Cc1cccc(C(=O)NCN2CCN(c3ccccc3C#N)CC2)c1 | -17.3%
Brc1c(Br)c(Br)c2n[nH]nc2c1Br | 29.4% (active)
CC1CCN=C(N)S1 (centres undefined) | 29.6% (active)

Structure (SMILES) | inhibition
O=C1c2ccccc2C(=O)c2c(NCCc3ccc(O)cc3)ccc(NCCc3ccc(O)cc3)c21 | 60.9% (active)
COc1ccccc1OCC(O)CN1CCN(CC(=O)Nc2c(C)cccc2C)CC1 (centres undefined) | 2.7% (active)
CN1C(C(=O)Nc2ccccn2)=C(O)c2ccccc2S1(=O)=O | 35.6% (active)
O=c1[nH]c(=O)n([C@H]2C[C@H](O)[C@@H](CO)O2)cc1/C=C/Br | 11.6% (active)
CC1=C(/C=C/C(C)=C/C=C/C(C)=C\C(=O)O)C(C)(C)CCC1 | 3.1% (active)
O=C(O)c1cc2cc(Cc3cccnc3)ccc2o1 | 12.1% (active)
N[C@H](CCCP(=O)(O)O)C(=O)O | 13.7% (active)
CCO/C([O-])=N/c1c[n+](N2CCOCC2)no1 | -0.8%
CC(=O)C(C)=O | 5.7% (active)
Cc1scc2c1N(C(=O)CN1CCN(C)CC1)c1ccccc1NC2=O | 1.1% (active)
CO/N=C(\C(=O)N[C@@H]1C(=O)N2C(C(=O)O)=C(CSc3nc(=O)c(O)nn3C)CSC12)c1csc(N)n1 (some centres undefined) | 24.6% (active)
COCCOC(=O)C1=C(C)NC(C)=C(C(=O)OC/C=C/c2ccccc2)C1c1cccc([N+](=O)[O-])c1 (centres undefined) | 32.1% (active)
Cn1cc(C(=O)OCC2CCN(CCNS(C)(=O)=O)CC2)c2ccccc21 | -1%
O=S(=O)(c1cccc2c(Cl)cccc12)N1CCCNCC1 | 7.1% (active)
NC(=NCc1ccccc1)NC(=O)c1nc(Cl)c(N)nc1N | 3.9% (active)
CC(C)NC[C@H](O)c1ccc(O)c(O)c1 | 38.5% (active)
Cn1c(=O)c2[nH]c(-c3ccc(S(=O)(=O)O)cc3)nc2n(C)c1=O | 31.8% (active)
Cc1ccccc1/C=C/C1=NCCN1 | -1.6%
CC(N)=NCCCC[C@@H](N)C(=O)O | 5% (active)
NC(=O)CC[C@H](N)C(=O)O | 1.7% (active)
COc1cc(CNC(=O)CCCCCCC(C)C)ccc1O | 15.1% (active)
